Bioassay records as filed in PubChem BioAssay.
TcdB inh: TcdB glycohydrolase inhibition. P18177. TcdB glycohydrolase enzymatic assay, plate reader. inhibition, % at 9.99 µM. 350,000 compounds, 0.24% hits; in the data active means inhibition above about 10%
BoNT F protease: inhibitors of Botulinum neurotoxin F light chain protease. AID 588497. Multiplex microsphere protease cleavage assay, flow cytometry. inhibition, % at 10 µM. 360,000 compounds, 0.22% hits; in the data active means inhibition above about 35%, passing the limit was not always enough; inconclusive means no clear call, values can overlap the other calls; further: plate controls were buffer without enzyme for full effect and enzyme alone for no effect
Bead autofluor: counter-screen for toxin protease inhibitors: compound fluorescence; compound autofluorescence counterscreen, microsphere flow cytometry; active compounds read high; fluorescence intensity (no concentration beside the values); 360,000 compounds, 3.1% hits; in the data active means fluorescence intensity above about 16000; inconclusive means no clear call, values can overlap the other calls
BoNT-A LC inh2: BoNT A light chain protease inhibition | multiplex microsphere protease substrate cleavage, flow cytometry | inhibition, % at 10 µM | 360,000 compounds, 0.17% hits | AID 588499; further: plate controls were buffer without enzyme for full effect and enzyme alone for no effect
Anthrax LF prot: blocks Bacillus anthracis lethal factor protease | multiplex microsphere protease cleavage assay, LF | P15917 | inhibition, % at 10 µM | 360,000 compounds, 0.12% hits | AID 588501; further: plate controls were buffer without enzyme for full effect and enzyme alone for no effect
* = called active by the depositor. Shown is part of a subset that was picked to be rich in hits. Unless noted, no stated cut-off is given here; in the data, active means inhibition above about 30%; inconclusive means no clear call, values can overlap the other calls; inactive means below that.

For COc1ccc2c3c(n(C)c2c1)[C@@H](CO)N(C(=O)C1CCCCC1)CC31CCN(C(=O)CN(C)C)CC1 the results were TcdB inh 0.
`Cc1cccc(-c2ccc([C@H]3[C@H](CO)N4C(=O)CN(C(=O)Cc5ccccn5)C[C@@H]34)cc2)c1` gave TcdB inh 1.
Screening CCn1c(CCNC(=O)c2cccs2)nnc1SCC(=O)NC1CCCCC1 returned BoNT F protease 4, Bead autofluor 21522*, BoNT-A LC inh2 inconclusive and Anthrax LF prot -7.
For COc1ccc(OCC(=O)c2c[nH]c3ccccc23)cc1 the results were TcdB inh 1, BoNT F protease -12, Bead autofluor 4821, BoNT-A LC inh2 -2 and Anthrax LF prot 3.
For Cc1cnc(C(=O)Nc2ccc(C(C)C)cc2)cn1 the results were TcdB inh 1, BoNT F protease -2, Bead autofluor 3899, BoNT-A LC inh2 0 and Anthrax LF prot -1.
For COc1cccc(S(=O)(=O)N2C[C@@H]3N[C@H](C2)C3c2ccc(/C=C/c3ccccc3)cc2)c1 (stereo partly specified) the results were TcdB inh 0.
`CCOc1ccc(N2CC(=O)N(c3ccc(OCC)cc3)CC2=O)cc1` gave BoNT F protease 2, Bead autofluor 22131*, BoNT-A LC inh2 1 and Anthrax LF prot -1.
Screening CSCC[C@H](NC(=O)OC(C)(C)C)c1nnc(SCC=C(C)C)o1 returned BoNT F protease -10, Bead autofluor 25549*, BoNT-A LC inh2 -7 and Anthrax LF prot -6.
Screening CC(=O)N1C(=O)NC(c2ccccc2)=C([N+](=O)[O-])C1c1ccccc1 (stereo unspecified) returned TcdB inh 3, BoNT F protease -17, Bead autofluor 3574, BoNT-A LC inh2 0 and Anthrax LF prot 33*.
Screening CCOC(=O)c1cc(-c2ccc(C)cc2)n(CCC(=O)NCCN(C)C)c1C returned BoNT F protease -2, Bead autofluor 22889*, BoNT-A LC inh2 0 and Anthrax LF prot -6.
`C[C@H]1CN([C@@H](C)CO)C(=O)c2cc(C3=CCCC3)cnc2O[C@@H]1CN(C)Cc1ccc(C(=O)O)cc1` gave TcdB inh 0.
`O=C(OCC(F)(F)C(F)F)c1ccccc1C(=O)Oc1ccc(F)cc1F` gave BoNT F protease 3, Bead autofluor 20051*, BoNT-A LC inh2 inconclusive and Anthrax LF prot 0.
`CCCCOC(=O)C1=C(C)Nc2ncnn2C1c1cccc(OC)c1` (stereo unspecified) gave BoNT F protease 3, Bead autofluor 23328*, BoNT-A LC inh2 0 and Anthrax LF prot 2.
Cc1c(Cl)cccc1Nc1ccccc1C(=O)O was read as TcdB inh -1, BoNT F protease 6, Bead autofluor 4019, BoNT-A LC inh2 -1 and Anthrax LF prot -2.
c1ccc(OCCCCN2CCOCC2)cc1 was read as BoNT F protease 1, Bead autofluor 16576*, BoNT-A LC inh2 -1 and Anthrax LF prot -2.
Nc1c(C(=O)NCc2ccccc2)c2nc3ccccc3nc2n1CCCN1CCOCC1 was read as TcdB inh 1, BoNT F protease -3, Bead autofluor 2172, BoNT-A LC inh2 12 and Anthrax LF prot 3.
O=C1c2cccnc2C(O)N1Cc1ccc(F)cc1 (stereo unspecified) was read as BoNT F protease 1, Bead autofluor 23014*, BoNT-A LC inh2 0 and Anthrax LF prot -5.
`CCOC(=O)CSc1nnc(-c2cc(OC)c(OC)c(OC)c2)o1` gave TcdB inh 0, BoNT F protease -9, Bead autofluor 4643, BoNT-A LC inh2 -2 and Anthrax LF prot -2.
Screening O=C(Cn1c(-c2ccccc2)noc1=O)NCc1ccccc1 returned BoNT F protease -6, Bead autofluor 11822, BoNT-A LC inh2 0 and Anthrax LF prot -4.
`O=C1C2C3C=CC(C3=C(c3ccccc3)c3ccccc3)C2C(=O)N1CCO` (stereo unspecified) gave BoNT F protease 0, Bead autofluor 16812*, BoNT-A LC inh2 -1 and Anthrax LF prot -1.
Screening O=C(O)c1cc(S(=O)(=O)Nc2ccc3cn[nH]c3c2)ccc1Cl returned TcdB inh 10*, BoNT F protease -14, Bead autofluor 2973, BoNT-A LC inh2 0 and Anthrax LF prot -10.
O=C(NNS(=O)(=O)c1ccc(Br)cc1)c1ccncc1 was read as BoNT F protease -2, Bead autofluor 20766*, BoNT-A LC inh2 -2 and Anthrax LF prot -2.
`CC(Oc1ccccc1Cl)C(=O)/C=C/N(C)C` (stereo unspecified) gave BoNT F protease 5, Bead autofluor 20970*, BoNT-A LC inh2 4 and Anthrax LF prot 0.
For Cc1nn(CCc2n[nH]c(=S)n2C)c(C)c1Br the results were BoNT F protease 8, Bead autofluor 15320, BoNT-A LC inh2 3 and Anthrax LF prot -3.
For COc1cccc(-c2nc(-c3ccc4c(c3)NC(=O)CO4)cs2)c1 the results were TcdB inh 2, BoNT F protease -2, Bead autofluor 4238, BoNT-A LC inh2 -1 and Anthrax LF prot -4.
Screening CO[C@@H]1CN(C)C(=O)c2ccc(NS(=O)(=O)c3ccccc3)cc2OC[C@H](C)N(Cc2cccnc2)C[C@H]1C returned TcdB inh 1.
For CNC[C@H]1OCCCC[C@H](C)Oc2ccc(NC(=O)NC3CCCCC3)cc2C(=O)N([C@H](C)CO)C[C@@H]1C the results were TcdB inh 0.
Screening Cc1ccc(S(=O)(=O)N2CCCN(S(=O)(=O)c3ccc4c(c3)OCCO4)CC2)cc1 returned BoNT F protease -15, Bead autofluor 26607*, BoNT-A LC inh2 -11 and Anthrax LF prot -7.
Screening O=[N+]([O-])c1ccc(N2CCCCC2)c(Cl)c1N1CCCCC1 returned BoNT F protease -1, Bead autofluor 19380*, BoNT-A LC inh2 1 and Anthrax LF prot 2.
Screening Cc1ccc(S(=O)(=O)N(C)C[C@H]2Oc3c(NS(=O)(=O)c4cccs4)cccc3C(=O)N([C@H](C)CO)C[C@H]2C)cc1 returned TcdB inh 0.
Screening COc1ccc(NC(=O)Nc2ccc3c(c2)C(=O)N([C@@H](C)CO)C[C@H](C)[C@H](CN(C)S(=O)(=O)c2ccc(C)cc2)OCCCC[C@H](C)O3)cc1 returned TcdB inh -3.
`CCOC(=O)c1ccc2c(c1)N(CC(=O)N1CCCCC1)C(=O)C(C)(C)O2` gave BoNT F protease 2, Bead autofluor 4771, BoNT-A LC inh2 0 and Anthrax LF prot 3.
For Cc1noc(C)c1NC(=O)Nc1ccc2c(c1)C(=O)N([C@H](C)CO)C[C@@H](C)[C@@H](CN(C)Cc1ccccc1)OCCCC[C@@H](C)O2 the results were TcdB inh -1.
For CCN(CC)CCN1C(=O)c2oc3ccccc3c(=O)c2C1c1ccc(F)cc1 (stereo unspecified) the results were BoNT F protease -3, Bead autofluor 21092*, BoNT-A LC inh2 -2 and Anthrax LF prot -4.
Screening CCC(=O)N1CC[C@H]2[C@@H]1c1cc(-c3ccccc3)ccc1N(C)[C@H]2CO returned TcdB inh 4.
`Cc1csc(NC(=O)C2CCN(C(=O)CSc3nnc(C)n3Cc3ccccc3)CC2)n1` gave BoNT F protease -6, Bead autofluor 20510*, BoNT-A LC inh2 inconclusive and Anthrax LF prot 1.
